The supplement of paper PMC6992640
± gives the standard deviation of the averaged measurements.

Columns and labels:
Test in all cases: cell viability (% of vehicle); higher = less cytotoxic
Details in all cases: 10 µM; 72 h
[1] = tested on: HCI01 (cells of a triple-negative basal-like breast cancer xenograft)
[2] = tested on: HCI03 (cells of an ER-positive luminal breast cancer xenograft)
[3] = tested on: HCI09 (cells of a triple-negative luminal androgen receptor type breast cancer xenograft)
[4] = tested on: HCI11 (cells of an ER-positive luminal breast cancer xenograft)
[5] = tested on: HCI13 (cells of an ER-positive luminal breast cancer xenograft)
[6] = tested on: HCI16 (cells of a triple-negative basal-like breast cancer xenograft)
[7] = tested on: UCD52 (cells of a triple-negative basal-like breast cancer xenograft)
[8] = tested on: WHIM2 (cells of a triple-negative basal-like breast cancer xenograft)
[9] = tested on: WHIM30 (cells of a triple-negative basal-like breast cancer xenograft)
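Note: PDX cells carrying CMV promoter-driven luciferase, viability read as total photon flux per second by IVIS imaging following D-luciferin, vehicle control 0.1% DMSO.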

Row | SMILES | cell viability [1] | cell viability [2] | cell viability [3] | cell viability [4] | cell viability [5] | cell viability [6] | cell viability [7] | cell viability [8] | cell viability [9]
1 | CCCCCCCCCCCCCCCC(=O)OCC=C(C)C=CC=C(C)C=CC1=C(C)CCCC1(C)C [Retinyl (Vitamin A) Palmitate] | 102 ± 22 | 100 | 88.4 ± 3.2 | 88.1 | 79 ± 17 | 104 | 94.3 ± 4.9 | 112 ± 27 | 125 ± 13
2 | N.N.[Cl][Pt+2][Cl] [Cisplatin] | 114 ± 0.99 | 124 | 64 ± 66 | 119 | 66.6 ± 27 | 117 | 99.9 ± 11 | 117 ± 18 | 133 ± 14
3 | CC(=O)O.CC(O)C(CO)NC(=O)C1CSSCC(NC(=O)C(N)Cc2ccccc2)C(=O)NC(Cc2ccccc2)C(=O)NC(Cc2c[nH]c3ccccc23)C(=O)NC(CCCCN)C(=O)NC(C(C)O)C(=O)N1 (configuration not stated) [Octreotide acetate] | 86.6 ± 6.2 | 135 | 87.9 ± 14 | 95.4 | 87.9 ± 3.6 | 90.1 | 84.3 ± 9.8 | 86.9 ± 20 | 102 ± 15
4 | C#CCNC1CCc2ccccc21.CS(=O)(=O)O (configuration not stated) [Rasagiline Mesylate] | 157 ± 6 | 117 | 117 ± 8.5 | 127 | 126 ± 4.8 | 141 | 107 ± 8.4 | 114 ± 6.4 | 139 ± 16
5 | CCOC(=O)c1ccc(OC(=O)CCCCCN=C(N)N)cc1.CS(=O)(=O)O [Gabexate mesylate] | 170 ± 9.1 | 122 | 98 ± 3.2 | 147 | 96.8 ± 1.2 | 159 | 142 ± 6.2 | 111 ± 10 | 180 ± 27
6 | O=C1CCC(C(=O)N2CSCC2C(=O)O)N1 (configuration not stated) [Pidotimod] | 93.1 ± 30 | 137 | 96.2 ± 5.1 | 96.7 | 132 ± 3.4 | 108 | 98.5 ± 9.8 | 90 ± 22 | 122 ± 2.3
7 | CNC(=O)C(NC(=O)C(CC(C)C)C(O)C(=O)NO)C(C)(C)C (configuration not stated) [Marimastat] | 138 ± 9.7 | 111 | 78.3 ± 3 | 118 | 72.6 ± 8.9 | 127 | 101 ± 16 | 105 ± 10 | 117 ± 13
8 | COC(=O)C1C2CC3c4[nH]c5cc(OC)ccc5c4CCN3CC2CC(OC(=O)c2cc(OC)c(OC)c(OC)c2)C1OC (configuration not stated) [Reserpine] | 123 ± 29 | 112 | 92.8 ± 4.8 | 89 | 129 ± 10 | 132 | 105 ± 1.3 | 88.36 ± 0.5 | 109 ± 7.1
9 | CS(=O)(=O)O.Cc1ccc(NC(=O)c2ccc(CN3CCN(C)CC3)cc2)cc1Nc1nccc(-c2cccnc2)n1 [Imatinib Mesylate (STI571)] | 157 ± 24 | 86.7 | 67.7 ± 12 | 69.7 | 91.3 ± 11 | 99 | 67.8 ± 1.8 | 88.9 ± 6.2 | 114 ± 18
10 | CC1(C)SC2C(NC(=O)C(NC(=O)N3CCNC3=O)c3ccccc3)C(=O)N2C1C(=O)[O-].[Na+] (configuration not stated) [Azlocillin sodium salt] | 97.6 ± 24 | 131 | 104 ± 17 | 104 | 76.5 ± 9.1 | 130 | 97.766 ± 0.039 | 106 ± 29 | 125 ± 12
11 | Cc1nnc(SCC2=C(C(=O)[O-])N3C(=O)[C@@H](NC(=O)Cn4cnnn4)[C@H]3SC2)s1.[Na+] [Cefazolin (sodium salt)] | 115 ± 6.6 | 131 | 97.4 ± 9.4 | 85.9 | 125 ± 18 | 126 | 119 ± 12 | 104 ± 6 | 129 ± 8.7
12 | CNS(=O)(=O)CCc1ccc2[nH]cc(C3CCN(C)CC3)c2c1.Cl [Naratriptan] | 102 ± 13 | 127 | 96.7 ± 4.1 | 72.5 | 86.22 ± 0.42 | 105 | 103 ± 1.1 | 91.5 ± 8 | 109 ± 7.3
13 | N[C@@H](Cc1cc(I)c(Oc2cc(I)c(O)c(I)c2)c(I)c1)C(=O)O [L-Thyroxine] | 66.5 ± 44 | 151 | 114 ± 14 | 93.3 | 150 ± 56 | 136 | 85 ± 2.5 | 93.6 ± 27 | 177 ± 6.2
14 | COc1c(C)c2c(c(O)c1CC=C(C)CCC(=O)OCCN1CCOCC1)C(=O)OC2 [Mycophenolate Mofetil] | 141 ± 31 | 106 | 86.9 ± 23 | 103 | 81.8 ± 11 | 86.2 | 91.4 ± 22 | 112 ± 7.2 | 130 ± 30
15 | Cc1cccn2c(=O)c(-c3nnn[n-]3)cnc12.[K+] [Pemirolast potassium] | 97.99 ± 0.96 | 98.7 | 84 ± 3.5 | 90.1 | 97.8 ± 29 | 108 | 92.2 ± 1.2 | 113 ± 7.9 | 93.4 ± 17
16 | CCc1cccc2c3c([nH]c12)C(CC)(CC(=O)O)OCC3 (configuration not stated) [Etodolac] | 117 ± 23 | 104 | 98.8 ± 27 | 97.2 | 97.3 ± 8 | 96.8 | 79.2 ± 9.2 | 92.6 ± 19 | 86 ± 8.4
17 | c1coc(CNc2ncnc3nc[nH]c23)c1 [Kinetin] | 109 ± 4.5 | 123 | 103 ± 12 | 100 | 120 ± 7.4 | 86.8 | 102 ± 20 | 93.7 ± 4 | 121 ± 4.5
18 | CCCN(CCC)C(=O)C1=Cc2ccc(-c3ccc(C(=O)N4CCCC4)cc3)cc2NC(=N)C1 [Motolimod (VTX-2337)] | 100 ± 41 | 97.5 | 32.1 ± 0.89 | 63.6 | 76.6 ± 7 | 105 | 66 ± 3.8 | 71 ± 15 | 100 ± 12
19 | CCNC1(C(N)=O)CCN(c2ncnc3c2nc(-c2ccccc2Cl)n3-c2ccc(Cl)cc2)CC1.Cl | 83 ± 14 | 86 | 39.3 ± 16 | 75 | 81 ± 13 | 92.1 | 63.4 ± 1.6 | 89.6 ± 5.2 | 109 ± 9.3

Row | SMILES | cell viability [1] | cell viability [2] | cell viability [3] | cell viability [4] | cell viability [5] | cell viability [6] | cell viability [7] | cell viability [8] | cell viability [9]
20 | CN(C)CCOC(c1ccccc1)c1ccccc1.Cl [Diphenhydramine HCl] | 109 ± 18 | 123 | 87 ± 2.5 | 90.8 | 74 ± 3.2 | 118 | 84.2 ± 6.5 | 107 ± 32 | 116 ± 28
21 | Cl.NCCCC(N)(C(=O)O)C(F)F.O (racemic) [DL-α-Difluoromethylornithine (hydrochloride hydrate)] | 94.2 ± 12 | 94 | 92.3 ± 10 | 65.9 | 80.9 ± 5.2 | 99.2 | 85.3 ± 3.9 | 91.9 ± 5.5 | 97.1 ± 3.2
22 | CCOC(=O)C1=CC(OC(CC)CC)C(NC(C)=O)C(N)C1.O=P(O)(O)O (configuration not stated) [Oseltamivir phosphate] | 111 ± 30 | 126 | 93.5 ± 5.9 | 95.4 | 93.1 ± 9 | 124 | 105 ± 16 | 98.9 ± 12 | 113 ± 1.6
23 | NCCC(O)C(=O)NC1CC(N)C(OC2OC(CN)C(O)C(O)C2O)C(O)C1OC1OC(CO)C(O)C(N)C1O (configuration not stated) [Amikacin] | 93.2 ± 16 | 144 | 105 ± 22 | 95.3 | 106 ± 16 | 114 | 103 ± 11 | 86.1 ± 8.6 | 117 ± 2.6
24 | CO[C@H]1/C=C/O[C@@]2(C)Oc3c(C)c(O)c4c(O)c(c5c(nc6cc(C)ccn65)c4c3C2=O)NC(=O)/C(C)=C\C=C\[C@H](C)[C@H](O)[C@@H](C)[C@H](O)[C@@H](C)[C@H](OC(C)=O)[C@@H]1C [Rifaximin (Xifaxan)] | 121 ± 13 | 115 | 114 ± 43 | 98.8 | 98.8 ± 33 | 97.6 | 91.9 ± 7.9 | 68.6 ± 13 | 128 ± 12
25 | Nc1nc(F)nc2c1ncn2C1OC(CO)C(O)C1O (configuration not stated) [Fludarabine] | 131 ± 27 | 134 | 103 ± 10 | 116 | 165 ± 10 | 171 | 105 ± 4 | 106 ± 2 | 121 ± 8.2
26 | Cc1ncc(C[n+]2csc(CCO)c2C)c(N)n1.Cl.[Cl-] [Thiamine HCl (Vitamin B1)] | 113 ± 8.6 | 143 | 103 ± 16 | 88.6 | 59.8 ± 11 | 103 | 122 ± 39 | 149 ± 25 | 143 ± 3.5
27 | CN(C)CCC=C1c2ccccc2COc2ccc(CC(=O)O)cc21.Cl [Olopatadine HCl] | 122 ± 18 | 130 | 101 ± 9.1 | 97.6 | 182 ± 38 | 99.1 | 81.6 ± 14 | 87.1 ± 13 | 108 ± 4.9
28 | C=CC(=O)N1CCCC(n2nc(-c3ccc(Oc4ccccc4)cc3)c3c(N)ncnc32)C1 (configuration not stated) | 80.2 ± 24 | 69 | 56.2 ± 21 | 83.8 | 87.9 ± 8.6 | 55.6 | 76.7 ± 4.3 | 70.4 ± 7.2 | 103 ± 9.7
29 | CC(OC1OCCN(Cc2nc(=O)[nH][nH]2)C1c1ccc(F)cc1)c1cc(C(F)(F)F)cc(C(F)(F)F)c1 (configuration not stated) [Aprepitant] | 81 ± 48 | 91.5 | 77.5 ± 16 | 86.9 | 35.8 ± 4.5 | 66.1 | 75.3 ± 3.8 | 100 ± 11 | 83.6 ± 3.1
30 | CCCCc1ncc(C=C(Cc2cccs2)C(=O)O)n1Cc1ccc(C(=O)O)cc1.CS(=O)(=O)O [Eprosartan Mesylate] | 156 ± 27 | 129 | 106 ± 17 | 120 | 108 ± 12 | 134 | 124 ± 9.7 | 123 ± 9.3 | 198 ± 22
31 | CN=C(NC#N)NCCSCc1nc[nH]c1C [Cimetidine] | 136 ± 22 | 124 | 93.85 ± 0.84 | 101 | 102 ± 16 | 115 | 88.1 ± 5.3 | 87.8 ± 19 | 120 ± 4.4
32 | CC(=O)Oc1cc2c(s1)CCN(C(C(=O)C1CC1)c1ccccc1F)C2 (configuration not stated) [Prasugrel] | 76.6 ± 67 | 164 | 114 ± 4.9 | 120 | 81.6 ± 18 | 122 | 113 ± 20 | 102 ± 28 | 112 ± 16
33 | O=C1NC(=O)[C@@H](c2c[nH]c3ccccc23)[C@H]1c1cn2c3c(cccc13)CCC2 [Tivantinib (ARQ 197)] | 161 ± 20 | 81 | 51.5 ± 4.9 | 111 | 43.6 ± 9.6 | 125 | 81.8 ± 4.7 | 107 ± 11 | 147 ± 26
34 | CC(=O)C1CCC2C3CC=C4CC(O)CCC4(C)C3CCC12C (configuration not stated) [Pregnenolone] | 141 ± 20 | 126 | 76 ± 7 | 84.5 | 175 ± 44 | 111 | 75.4 ± 2.4 | 99 ± 3.8 | 116 ± 19
35 | CN(C)CCOC(C)(c1ccccc1)c1ccccn1.O=C(O)CCC(=O)O (configuration not stated) [Doxylamine Succinate] | 122 ± 18 | 124 | 101 ± 14 | 101 | 90.5 ± 6.7 | 108 | 94.28 ± 0.33 | 97.4 ± 22 | 103.9 ± 0.48
36 | C=CC[N+]1(C2CC3C4CCC5CC(O)C(N6CCOCC6)CC5(C)C4CCC3(C)C2OC(C)=O)CCCC1.[Br-] (configuration not stated) [Rocuronium Bromide] | 100 ± 8.3 | 133 | 103 ± 3.9 | 102 | 115 ± 7.2 | 80.4 | 118 ± 8 | 99.8 ± 22 | 119 ± 7.7
37 | CO[C@H]1/C=C/O[C@@]2(C)Oc3c(C)c(O)c4c(c3C2=O)C(=O)/C(=C/NN2CCN(C)CC2)C(=C4O)NC(=O)/C(C)=C/C=C/[C@H](C)[C@H](O)[C@@H](C)[C@@H](O)[C@@H](C)[C@H](OC(C)=O)[C@@H]1C [Rifampin] | 86.5 ± 29 | 133 | 85.8 ± 2.5 | 94.5 | 108 ± 16 | 145 | 82.91 ± 0.51 | 64 ± 0.77 | 94.88 ± 0.76
38 | CC(=O)[C@@]1(O)CC[C@H]2[C@@H]3CCC4=CC(=O)CCC4=C3[C@@H](c3ccc(N(C)C)cc3)C[C@@]21C [Ulipristal] | 70.8 ± 48 | 147 | 36.6 ± 13 | 82.9 | 113 ± 3.3 | 118 | 93.5 ± 11 | 87.8 ± 10 | 142 ± 1.3
